Experimental data as given in PubChem BioAssay (NCI).
The panel holds about 83,000 compounds, 20% with a hit somewhere; the sample as a whole holds those more often.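 Values shown are percent growth following 48 h exposure of cells in 96-well plates to a single concentration of compound; below 10 was considered active.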 A number with no mark means an inactive call. Active and inactive are the calls of the source.

Tests used:
Experiment in all cases: NCI-60 one-dose screen, 48 h (100 = growth as untreated, 0 = no growth, -100 = all killed)
Conditions in all cases: 10 µM unless noted
HCT-15 colon = tested on: HCT-15 colon
HT29 colon = tested on: HT29 colon
SNB-75 CNS = tested on: SNB-75 CNS
SNB-19 CNS = tested on: SNB-19 CNS
U251 CNS = tested on: U251 CNS
PC-3 prostate = tested on: PC-3 prostate
SK-MEL-5 melanoma = tested on: SK-MEL-5 melanoma
UACC-62 melanoma = tested on: UACC-62 melanoma
LOX IMVI melanoma = tested on: LOX IMVI melanoma
SK-MEL-28 melanoma = tested on: SK-MEL-28 melanoma

Structure (SMILES) | growth (HCT-15 colon) | growth (HT29 colon) | growth (SNB-75 CNS) | growth (SNB-19 CNS) | growth (U251 CNS) | growth (PC-3 prostate) | growth (SK-MEL-5 melanoma) | growth (UACC-62 melanoma) | growth (LOX IMVI melanoma) | growth (SK-MEL-28 melanoma)
O=C1Nc2ccc(Cl)cc2[C@@](C#CC2CC2)(C(F)(F)F)O1 | 82.9% | 86.6% | 114% | 103% | 92% | 92.9% | 78% | 70% | 85.5% | 109%
O=C1c2cccc3c([N+](=O)[O-])ccc(c23)C(=O)N1CCCCl | -82.6% [100 µM] (active) | -63.2% [100 µM] (active) | -98.6% [100 µM] (active) | -97.8% [100 µM] (active) | -97.4% [100 µM] (active) | -90.8% [100 µM] (active) | -95.6% [100 µM] (active) | -96.3% [100 µM] (active) | -85.5% [100 µM] (active) | -97.3% [100 µM] (active)
CC(C)Sc1nc(-c2ccc(Br)cc2)c(C#N)c(N2CCCCC2)n1 | 96.2% | 94.5% | 99.4% | 105% | 99.9% | 97.5% | 101% | 82.6% | 108% | 105%
COc1ccc(-c2ccc(O)c(C(=O)/C=C/c3cc(OC)c(OC)c(OC)c3)c2)cc1 | 76.6% | 75% | 96.9% | 99.4% | 78% | 61.8% | 71.7% | 67.1% | 62.5% | 104%
Nc1ncnc2c1CN(Cc1ccccc1)CC2 | 107% | 104% | 89% | 104% | 101% | 93.9% | 109% | 107% | 91.4% | 109%
COc1ccc(CNC(=O)c2c(C)n([O-])c3ccccc3[n+]2=O)cc1 | 103% | 102% | 79.9% | 97.7% | 97.3% | 86.3% | 76.6% | 96.8% | 96.8% | 104%
COc1cccc(/C=N/Nc2nc3ccccc3s2)c1OC | 43.1% | 61.1% | 86.5% | 83.9% | 49.1% | 46.3% | 52.6% | 66.7% | 47.6% | 97.8%
COc1ccc(NC(=O)c2ccc(-c3ccccc3)cc2)c(C(N)=O)c1 | 97.1% | 99.9% | 112% | 94.2% | 98.4% | 93.1% | 101% | 91.5% | 96.6% | 108%
COc1ccc2nc(-c3ccc(Cl)cc3)cc(-c3nnc(SCC(=O)Nc4ccc(C(C)=O)cc4)n3-c3ccccc3)c2c1 | 101% | 78.6% | 81% | 105% | 101% | 87.3% | 103% | 97.7% | 105% | 107%
COc1cnc2c(c1)C(=O)c1c-2n(CCCn2ccnc2)c(=O)c2cc(F)ccc12 | -28.4% (active) | -16.2% (active) | 4.31% (active) | 16.6% | -27.1% (active) | -4.35% (active) | -96.2% (active) | -55% (active) | -68.9% (active) | -62.5% (active)
O=C(COc1ccc(/C=C2\Cc3ccccc3C2=O)cc1)c1ccc(Cl)cc1 | 96.1% | 109% | 94.5% | 95.7% | 93.7% | 92.1% | 98.4% | 95.2% | 92.8% | 117%
COc1ccc(/C=C2/SC(=Nc3c(C)nn(-c4ccccc4)c3N)NC2=O)cc1 | 33.3% | 16.6% | 5.59% (active) | 51.3% | 40% | 29.1% | 21.2% | 26.8% | 33.1% | 58.7%
COc1cc(C2CC(c3ccc(C)cc3)=NN2C=O)ccc1OCCN(C)C (stereo not given) | 76% | 84.2% | 62.2% | 92.5% | 92.2% | 79% | 90.2% | 100% | 89.8% | 107%
COc1cc(/C=C2\CN(C)CC3=C2Nc2nc(SC)[nH]c(=O)c2C3c2cc(OC)c(OC)c(OC)c2)cc(OC)c1OC (stereo not given) | 36.6% | 15% | 27.8% | 66.8% | 20.6% | 68% | 58.2% | 30% | 3.87% (active) | 44.9%
